{"source": "PubChem BioAssay AID1851", "about": "(National Center for Advancing Translational Sciences (NCATS), 2009)", "note": "Values joined by “and” are separate entries in the source; they are usually repeats but may differ in a detail not shown here. Identical values can stand only once. Screen size: about 16,000 compounds; about 5,700 (36%) were called active. Roughly 24% stayed inconclusive and do not appear here. Some of the results follow. A number with no mark means an inactive call. Calls follow the shape of the dose curve; as a rule, active = well fitted curve in the direction sought with a large enough effect; inconclusive = small, poorly fitted or top-dose-only effect, or effect the other way; inactive = no such curve, though single readings can be large or run the other way. % is scaled to controls: 0 for no effect and ±100 for the full control effect.", "data": [{"biological_target": "Cytochrome P450 1A2 (Homo sapiens) (UniProt P05177)", "sequence (P05177 whole entry, looked up)": "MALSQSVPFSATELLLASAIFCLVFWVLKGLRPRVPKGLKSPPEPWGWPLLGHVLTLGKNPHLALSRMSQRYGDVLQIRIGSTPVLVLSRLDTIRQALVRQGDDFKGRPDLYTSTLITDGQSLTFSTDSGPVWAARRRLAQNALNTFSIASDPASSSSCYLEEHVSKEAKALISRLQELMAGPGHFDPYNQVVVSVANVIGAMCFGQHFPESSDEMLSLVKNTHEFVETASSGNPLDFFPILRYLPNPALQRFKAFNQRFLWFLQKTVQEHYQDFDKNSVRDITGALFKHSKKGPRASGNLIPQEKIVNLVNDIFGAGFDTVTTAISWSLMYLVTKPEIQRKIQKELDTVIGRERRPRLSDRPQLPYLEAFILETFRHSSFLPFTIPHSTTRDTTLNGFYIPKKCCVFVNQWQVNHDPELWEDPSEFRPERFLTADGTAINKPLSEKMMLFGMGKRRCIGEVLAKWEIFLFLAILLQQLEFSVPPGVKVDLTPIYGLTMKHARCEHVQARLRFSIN", "experiment": "Cytochrome panel assay with activity outcomes", "conditions": "recombinant CYP, pro-luciferin dealkylation, luminescence, p450-cyp1a2; series mostly up to 57.1 µM", "protocol": "The P450 gene superfamily is involved in the metabolism and clearance of xenobiotics. This assay used various human CYP P450 isozymes to measure the dealkylation of various pro-luciferin substrates to luciferin. The luciferin is then measured by luminescence after the addition of a luciferase detection reagent. Pro-luciferin substrate concentration in the assay was equal to its KM for its CYP P450 isozyme. Inhibitors and some substrates limit the production of luciferin, and decrease measured luminescence.\nNCGC Assay Protocol Summary:\n1, Reagent, 2 uL, Isozyme and Pro-Luciferin\n2, Library compounds, 23 nl, 40 uM to 0.24 nM dilution series\n3, Controls, 23 nl, Isozyme specific inhibitor\n4, Reagent, 2 uL, NADPH regeneration solution\n5, Incubation time, 60 min, Isozyme specific temperature\n6, Reagent, 4ul, Detection reagent\n7, Incubation time, 20 min, Isozyme specific temperature\n8, Detection, 1 sec, ViewLux luminescent read\nThe luciferase-based P450-GloTM Screening Systems were obtained from Promega (Madison, WI) for CYP 1A2 (V9770), CYP 2C9 (V9790), CYP2 C19 (V9880), CYP 2D6 (V9890), and CYP 3A4 Luciferin-PPXE (V9910) and were adapted for 1,536-well microplates and an automated protocol. The control compounds furafylline for 1A2 (F124), sulfaphenazole for CYP 2C9 (S0758), ketoconazole for CYP 2C19 (K1003), quinidine for 2D6 (Q3625), and ketoconazole for 3A4 (K1003) were purchased from Sigma Aldrich (St. Louis, MO). Recombinant P450 enzymes were obtained from baculovirus constructs expressed in insect cells (BD/Gentest).\nMedium-binding white solid Kalypsys plates used. Mixtures kept on ice. 1A2: 10 nM 1A2, 100 uM Luc-ME, 100 mM KPO4; 2C9: 10 nM 2C9, 100 uM Luc-H, 25 mM KPO4; 2C19: 5 nM 2C19, 10 uM Luc-H EGE, 50 mM KPO4; 2D6: 5 nM 2D6, 30 uM Luc-ME EGE, 100 mM KPO4; 3A4: 10 nM, 25 uM Luc-PPXE. All amounts are reflected in their final concentration, working concentration is 2x.\nNADPH regeneration solution: 1.3 mM NADP+, 3.3 mM glucose-6-phosphate, 3.3 mM MgCl2, 0.4 U/mL glucose-6-phosphate dehydrogenase for all isozymes, 200 mM KPO4 for 3A4. Mixture prepared at RT but kept on ice during automated run.\nRT incubation in auxilliary plate hotel for 1A2, 2D6, and 3A4; 37C for 2C9 and 2C19.\nKeywords: P450, CYP1A2, CYP2C19, CYP2C9, CYP2D6, CYP3A4, Luciferase, MLSMR, MLSCN, NIH Roadmap, qHTS, NCGC", "values": [{"smiles": "C[C@H](N)Cc1c[nH]c2ccc(OCc3cccs3)cc12", "AC50": "1.58 µM (active) and 126 nM (active)"}, {"smiles": "N#CC(=C(/N)Sc1ccccc1N)/C(C#N)=C(/N)Sc1ccccc1N", "AC50": "31.6 µM (active)"}, {"smiles": "CN1[C@@H]2CCC[C@H]1CC(=O)C2", "AC50": "inactive"}, {"smiles": "O=C(O)/C=C\\c1ccc[c]([Sb](=[O])([OH])[OH])c1", "activity, negative = inhibition": "-9.5% [at 2.29 µM]"}, {"smiles": "CC(=O)[C@@H]1CC[C@@H]2[C@@H]3CC=C4C[C@H](OS(=O)(=O)O)CC[C@@]4(C)[C@H]3CC[C@]21C", "AC50": "inactive"}, {"smiles": "C[C@H](NC(C)(C)C)C(=O)c1cccc(Cl)c1", "AC50": "inactive"}, {"smiles": "CCOC(=O)C1Cc2c([nH]c3ccccc23)CN1", "note": "(stereo not given)", "AC50": "5.01 µM (active)"}, {"smiles": "COCCCN1CCN(c2nnc3n2-c2sc(Br)cc2C(c2ccccc2Cl)=NC3)CC1", "AC50": "inactive"}, {"smiles": "O=c1oc(Cl)c(Cl)c2ccccc12", "AC50": "1 µM (active)"}, {"smiles": "Cc1ccccc1-c1cncnc1NCCc1cnc[nH]1", "AC50": "5.01 µM (active)"}, {"smiles": "c1ccc2nc(N3CCNCC3)ccc2c1", "AC50": "1.58 µM (active) and 1.26 µM (active) and 251 nM (active)"}, {"smiles": "CCOP(=O)(OCC)C(NC(C)=O)C(Cl)(Cl)Cl", "note": "(stereo not given)", "AC50": "inactive"}, {"smiles": "NP(N)(=O)NC(=O)c1ccc(F)cc1", "AC50": "inactive"}, {"smiles": "C[C@H]1CC[C@@]2(NC1)O[C@@H]1C[C@H]3[C@@H]4CC[C@@H]5C[C@@H](O)CC[C@@]5(C)[C@@H]4CC[C@]3(C)[C@@H]1[C@@H]2C", "AC50": "inactive"}, {"smiles": "CS(=O)(=O)O[C@H]1CN2CCC1CC2", "activity, negative = inhibition": "-18.7% [at 11.4 µM]"}, {"smiles": "O=C(c1ccncc1)N1CCC2(CC1)CN(Cc1ccccc1)C2", "AC50": "inactive"}, {"smiles": "N[C@@H]1CCc2cc(O)c(O)cc2C1", "AC50": "inactive"}, {"smiles": "O=C1c2ccccc2-c2cc([N+](=O)[O-])c([N+](=O)[O-])cc21", "AC50": "0.251 µM (active)"}, {"smiles": "NCCc1c[nH]c2ccc(C(N)=O)cc12", "AC50": "6.31 µM (active) and 1.26 µM (active)"}, {"smiles": "C[C@H]1CC[C@]2(OC1)O[C@@H]1C[C@@H]3[C@@H]4CC[C@H]5C[C@@H](O)CC[C@]5(C)[C@@H]4CC(=O)[C@@]3(C)[C@H]1[C@@H]2C", "activity, negative = inhibition": "-5.06% [at 25.6 µM]"}, {"smiles": "CN1[C@H](CC(=O)c2ccccc2)CCC[C@H]1C[C@H](O)c1ccccc1", "AC50": "15.8 µM (active)"}, {"smiles": "COc1ccc2cc1Oc1ccc(cc1)C[C@H]1c3cc(c(OC)cc3CCN1C)Oc1c(OC)c(OC)cc3c1[C@@H](C2)N(C)CC3", "activity, negative = inhibition": "2.06% [at 2.29 µM]"}, {"smiles": "NO", "AC50": "inactive"}, {"smiles": "COc1ccc(C[C@@H]2NC[C@H](O)[C@@H]2OC(C)=O)cc1", "AC50": "inactive"}, {"smiles": "CNC[C@H](O)c1ccc(OC(=O)C(C)(C)C)c(OC(=O)C(C)(C)C)c1", "activity, negative = inhibition": "-15% [at 25.6 µM]"}, {"smiles": "CCCc1cc2c(n1CCO)C(C)C1CN(C(=O)c3ccccc3)C(C)(C(=O)OC)C21", "note": "(stereo not given)", "AC50": "inactive"}, {"smiles": "CCCN1CCC[C@H](c2cccc(O)c2)C1", "AC50": "inactive"}, {"smiles": "O=C(Oc1ccccc1)N1CCC2(CCN(Cc3nccs3)CC2)CC1", "AC50": "inactive"}, {"smiles": "Cc1nc(-c2ccc(-c3ccc(C(=O)N4CCc5cc6c(cc54)C4(CCN(C)CC4)CO6)cc3)c(C)c2)no1", "AC50": "inactive"}, {"smiles": "COc1ccc(C[C@H]2NC[C@H](O)[C@@H]2OC(C)=O)cc1", "AC50": "inactive"}, {"smiles": "N[C@@H](CSC1c2ccccc2-c2ccccc21)C(=O)O", "AC50": "2.51 µM (active)"}, {"smiles": "CC(C)[C@@]1(NC(=O)[C@@H]2C[C@H]3c4cccc5[nH]cc(c45)C[C@@H]3N(C)C2)O[C@]2(O)[C@H]3CCCN3C(=O)CN2C1=O", "AC50": "inactive"}, {"smiles": "COCCNC(=S)NC1CC2CCCC(C1)N2Cc1cccs1", "note": "(stereo not given)", "AC50": "inactive"}, {"smiles": "COC(=O)[C@@H](N)CCCN=C(N)N[N+](=O)[O-]", "AC50": "inactive"}, {"smiles": "CC(C)c1c(CN(C)[C@@H](C)Cc2ccccc2)n(C)n(-c2ccccc2)c1=O", "activity, negative = inhibition": "-19.1% [at 25.6 µM]"}, {"smiles": "CCN1CCN(c2ccc(NC(=O)C(C)C)cc2Cl)CC1", "AC50": "inactive"}, {"smiles": "COC(=O)NC/C=C\\c1nc(CC/C=C\\C(=O)O[C@H]2C[C@H]3CC(=O)O[C@@H](/C=C\\CC(C)C)C[C@@H]4CC[C@H](C)[C@H](C[C@@H](OC)C[C@H](C2)O3)O4)co1", "activity, negative = inhibition": "3.2% [at 11.4 µM]"}, {"smiles": "Cn1cnc(CCN)c1", "AC50": "inactive"}, {"smiles": "O=C1CN=C(c2cccs2)c2c(sc3c2CCCC3)N1", "AC50": "15.8 µM (active)"}, {"smiles": "O=P(O)(O)C(Cl)(Cl)P(=O)(O)O", "AC50": "inactive"}, {"smiles": "CN1C(=O)c2ccccc2Sc2ccc(C(=O)N3CCC4(CC3)OCCO4)cc21", "AC50": "inactive"}, {"smiles": "NCCc1c[nH]c2ccccc12", "AC50": "3.16 µM (active)"}, {"smiles": "C/C=C1\\C[C@H](C)[C@@](O)(CO)C(=O)OCC2=CCN3CC[C@@H](OC1=O)[C@@H]23", "AC50": "inactive"}, {"smiles": "CC(=O)OCC1=C(C(=O)[O-])N2C(=O)[C@@H](NC(=O)CCC[C@@H](N)C(=O)[O-])[C@@H]2SC1.[Zn+2]", "AC50": "inactive"}, {"smiles": "CC[C@H](C(=O)[C@H](C)[C@H](O)[C@H](C)CCc1ccc(C)c(O)c1C(=O)O)[C@H]1O[C@](CC)([C@@H]2CC[C@@](O)(CC)[C@H](C)O2)C[C@H]1C", "AC50": "inactive"}]}]}
